Each structure is given as a SMILES string. The panel holds about 83,000 compounds, 20% with a hit somewhere; the sample as a whole holds those more often.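 Negative percent growth values reflect cell death: -40 means 40% of the cells present at the start died, and -100 means all died.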 Unmarked numbers belong to inactive results. Active and inactive are the calls of the source. Rule for the calls: active = growth percent below 10; inactive = the rest.

Holding throughout (assay): NCI-60 one-dose screen, 48 h (100 = growth as untreated, 0 = no growth, -100 = all killed)
One assay concerns SK-MEL-2 melanoma. Conditions: 10 µM unless noted.
In the next assay the test system is EKVX NSCLC. Conditions: 10 µM unless noted.
Another assay relates to SN12C renal. Conditions: 10 µM unless noted.
A further assay relates to TK-10 renal. The conditions noted are these: 10 µM unless noted.
In the next assay the test system is ACHN renal. Conditions: 10 µM unless noted.
The next assay has as its system A498 renal. The conditions noted are these: 10 µM unless noted.
A further assay concerns CCRF-CEM leukemia. Conditions: 10 µM unless noted.
The next assay relates to MOLT-4 leukemia. The conditions noted are these: 10 µM unless noted.
The subject of a further assay is SR leukemia. The conditions noted are these: 10 µM unless noted.
The next assay deals with RPMI-8226 leukemia. Conditions: 10 µM unless noted.
A further assay deals with OVCAR-8 ovarian. Conditions: 10 µM unless noted.
The subject of a further assay is OVCAR-5 ovarian. The conditions noted are these: 10 µM unless noted.
The next assay relates to OVCAR-4 ovarian. The conditions noted are these: 10 µM unless noted.
The next assay deals with SK-OV-3 ovarian. The conditions noted are these: 10 µM unless noted.
The subject of another assay is IGROV1 ovarian. The conditions noted are these: 10 µM unless noted.
A further assay deals with HS 578T breast. Conditions: 10 µM unless noted.
The subject of another assay is NCI/ADR-RES ovarian. Conditions: 10 µM unless noted.
For a further assay, the system named is CAKI-1 renal. Conditions: 10 µM.
The next assay deals with OVCAR-3 ovarian. Conditions: 10 µM unless noted.

As to `COc1cc(-c2nc3ccccc3s2)ccc1OCc1nc2n(n1)S(=O)(=O)c1ccccc1N2C`, the growth in the assay on SK-MEL-2 melanoma is 85.9%; in the assay on EKVX NSCLC, 53.6%; in the assay on SN12C renal, 107%; in the assay on TK-10 renal, 87.8%; in the assay with ACHN renal it was 94.3%; in the assay on A498 renal it was 89.9%. Moreover, the growth with CCRF-CEM leukemia was 4.89% (active); in the assay on MOLT-4 leukemia it was 89.1%; in the assay with SR leukemia, 27.1%; in the assay with RPMI-8226 leukemia, 61.2%; in the assay with OVCAR-8 ovarian it was 74.5%; in the assay on OVCAR-5 ovarian, 99.1%. Also, the growth is 93.3% in the assay with OVCAR-4 ovarian; 84.6% in the assay with SK-OV-3 ovarian; 25.6% with IGROV1 ovarian; 48.7% in the assay on HS 578T breast; 93% with NCI/ADR-RES ovarian.
Regarding `O=C(Nc1ccc(-n2cc(-c3ccncc3)c(-c3ccc(O)c(Cl)c3)n2)cc1)Nc1ccc(Cl)c(C(F)(F)F)c1`, the growth with SK-MEL-2 melanoma was -42.2% (active); in the assay on EKVX NSCLC, 19.5%; in the assay with SN12C renal, 19.1%; in the assay with ACHN renal, 13.2%; in the assay on CAKI-1 renal it was -3.83% (active); in the assay on A498 renal it was 63.5%. For the same compound, the growth was 7.92% (active) in the assay on CCRF-CEM leukemia; 9.62% (active) in the assay with MOLT-4 leukemia; 4.23% (active) in the assay on SR leukemia; -19.2% (active) in the assay on RPMI-8226 leukemia; 15.2% in the assay on OVCAR-8 ovarian; 43.4% in the assay with OVCAR-5 ovarian. Further, the growth with OVCAR-4 ovarian is 42.2%; in the assay with SK-OV-3 ovarian it was 32.6%; with IGROV1 ovarian, 22.8%.
Take `CC1(C)N=C(N)N=C(N)N1c1ccc(F)c(C(F)(F)F)c1`: the growth was 54.4% in the assay with SK-MEL-2 melanoma; 65.2% in the assay on EKVX NSCLC; 47.4% in the assay on SN12C renal; 65.5% with TK-10 renal; 36% in the assay on ACHN renal; 93.1% in the assay on A498 renal. Further, the growth is 20.8% in the assay on CCRF-CEM leukemia; 50.4% in the assay on RPMI-8226 leukemia; 8.44% (active) in the assay with OVCAR-8 ovarian; 41.8% with OVCAR-5 ovarian; 55.3% in the assay on OVCAR-4 ovarian; 60.5% with SK-OV-3 ovarian. The growth was 53.9% in the assay on OVCAR-3 ovarian, 99.3% in the assay with HS 578T breast and 91.9% in the assay on NCI/ADR-RES ovarian.
Consider `COc1ccc(-c2nn(-c3ccc(NC(=O)Nc4ccc(Cl)c(C(F)(F)F)c4)cc3)cc2-c2ccncc2)cc1Cl`, for which the growth in the assay on SK-MEL-2 melanoma was -43.4% (active); with EKVX NSCLC it was 11.1%; with SN12C renal it was 16.5%; in the assay on ACHN renal, 7.51% (active); in the assay on CAKI-1 renal, -18.8% (active); in the assay with CCRF-CEM leukemia, 6.6% (active). Moreover, the growth in the assay on MOLT-4 leukemia was 8.53% (active); in the assay on SR leukemia, -7.31% (active); in the assay with RPMI-8226 leukemia, -33.1% (active); in the assay with OVCAR-8 ovarian, 9.53% (active); in the assay on OVCAR-5 ovarian, 14.5%; in the assay on OVCAR-4 ovarian it was 45.1%. Also, the growth in the assay on SK-OV-3 ovarian is 23.9%; with IGROV1 ovarian it was 24.8%; with NCI/ADR-RES ovarian, 9.1% (active).
Consider `CCN(CC)C(=O)C1CCN(C(=O)c2ccccc2)CC1`, for which the growth is 98.3% with SK-MEL-2 melanoma; 101% with EKVX NSCLC; 101% with SN12C renal; 87.1% in the assay with TK-10 renal; 85.7% in the assay on A498 renal; 80.9% with CCRF-CEM leukemia. The growth in the assay on MOLT-4 leukemia is 92.2%; with SR leukemia, 102%; in the assay on RPMI-8226 leukemia it was 97.8%; with OVCAR-8 ovarian, 103%; in the assay on OVCAR-5 ovarian, 108%; with OVCAR-4 ovarian, 106%. The growth in the assay with SK-OV-3 ovarian was 102%; in the assay with IGROV1 ovarian it was 103%; with OVCAR-3 ovarian, 104%; in the assay with HS 578T breast, 97%; with NCI/ADR-RES ovarian it was 97.9%.
For `O=C(Nc1cccc(-n2ccc3c(NC(=O)c4ccccc4)ncnc32)c1)Nc1ccc(Cl)c(C(F)(F)F)c1`, the growth is -8.08% (active) in the assay with SK-MEL-2 melanoma; 32.1% in the assay with EKVX NSCLC; 40.9% in the assay on SN12C renal; 25.5% in the assay on ACHN renal; 18.1% in the assay on CAKI-1 renal; 42.9% in the assay with A498 renal. The growth with CCRF-CEM leukemia is 16.4%; in the assay with MOLT-4 leukemia it was 15.8%; with SR leukemia, 17.7%; in the assay with RPMI-8226 leukemia it was 16.2%; in the assay on OVCAR-8 ovarian, 25.9%; in the assay with OVCAR-5 ovarian, 48.1%. Moreover, the growth in the assay on OVCAR-4 ovarian is 64.4%; with SK-OV-3 ovarian, 52.2%; in the assay with IGROV1 ovarian, 32.5%; in the assay with OVCAR-3 ovarian, 26.1%; in the assay with NCI/ADR-RES ovarian, 34.8%.
Regarding `COc1cc2nc(C(=O)N3CCCCC3)cc(Nc3ccccc3)c2cc1OC`, the growth in the assay with SK-MEL-2 melanoma was 99.5%; with EKVX NSCLC, 97.3%; in the assay on SN12C renal, 98.9%; in the assay with TK-10 renal, 98.6%; in the assay with ACHN renal, 96.4%; with CCRF-CEM leukemia, 101%. Besides, the growth was 97.3% in the assay with MOLT-4 leukemia; 81.7% in the assay with SR leukemia; 87.6% in the assay with RPMI-8226 leukemia; 98.3% in the assay on OVCAR-8 ovarian; 109% in the assay on OVCAR-5 ovarian; 100% in the assay on OVCAR-4 ovarian. The growth in the assay on SK-OV-3 ovarian was 108%; with IGROV1 ovarian, 98.3%; in the assay on OVCAR-3 ovarian, 93.9%; in the assay with HS 578T breast it was 95%; in the assay with NCI/ADR-RES ovarian it was 95.4%.
For `CC(=O)Cc1cccnc1`, the growth in the assay on SK-MEL-2 melanoma was 116%; in the assay on EKVX NSCLC, 105%; in the assay with SN12C renal, 98.9%; in the assay on TK-10 renal it was 95.5%; in the assay on A498 renal, 85.4%; in the assay with CCRF-CEM leukemia, 88.5%. In addition, the growth in the assay with MOLT-4 leukemia is 93.7%; in the assay on SR leukemia it was 104%; in the assay with RPMI-8226 leukemia, 93%; in the assay on OVCAR-8 ovarian it was 97%; with OVCAR-5 ovarian, 109%; in the assay on OVCAR-4 ovarian, 108%. For the same compound, the growth in the assay on SK-OV-3 ovarian was 114%; in the assay with IGROV1 ovarian it was 100%; in the assay with OVCAR-3 ovarian, 116%; in the assay with HS 578T breast, 95.2%; in the assay with NCI/ADR-RES ovarian, 104%.

Source of the values: PubChem BioAssay (NCI).
